AID504770: growth inhibitors of E. coli YBA685 in a screen for V. cholerae RctB (chromosome II replication) inhibitors | E. coli YBA685 rctB-dependent plasmid, OD600 growth, 3 h; hits give low values | z-score (no concentration beside the values) | 0.27% of 130,000 active | AID 504770; in the data active = z-score below about -2, passing the limit was not always enough
Mtb MenB inh: Mtb MenB enzyme inhibition | P9WNP5 | MenB enzyme assay, absorbance read-out | AID 540299 | 0.43% of 100,000 active | inhibition, % (concentration not given with the values); in the data active = inhibition above about 21%, passing the limit was not always enough
MbtI inh: blocks the Mycobacterium tuberculosis siderophore enzyme MbtI. P9WFX0. inhibition, % (concentration not given with the values). 0.89% of 100,000 active. purified MbtI enzyme, fluorescence intensity read-out; in the data active = inhibition mostly above about 56%, no sharp cut-off; inactive = mostly below about 77%
Target sequence (P9WFX0 whole entry, looked up): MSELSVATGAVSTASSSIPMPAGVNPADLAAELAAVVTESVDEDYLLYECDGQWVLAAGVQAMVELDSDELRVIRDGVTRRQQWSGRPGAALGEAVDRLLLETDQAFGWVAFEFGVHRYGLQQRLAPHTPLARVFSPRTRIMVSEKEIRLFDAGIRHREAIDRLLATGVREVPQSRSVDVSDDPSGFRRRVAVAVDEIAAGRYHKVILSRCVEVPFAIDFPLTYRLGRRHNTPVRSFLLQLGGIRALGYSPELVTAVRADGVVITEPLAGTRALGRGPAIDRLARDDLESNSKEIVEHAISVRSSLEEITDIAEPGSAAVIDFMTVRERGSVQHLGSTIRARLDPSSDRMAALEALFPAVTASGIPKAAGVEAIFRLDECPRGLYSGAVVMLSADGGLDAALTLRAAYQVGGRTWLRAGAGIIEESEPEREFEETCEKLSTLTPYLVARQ
PV pol inh: poliovirus RNA polymerase inhibition. P03300. poliovirus polymerase elongation, fluorescence polarization; hits give low values. % elongation, % (compound at 16.7 µg/mL). 0.66% of 150,000 active. AID 588519; in the data active = % elongation below about 90%
A number is an active result; n = inactive; x = no result shown; ! = not confirmed by another sample. Shown are actives, neighbours in structure and some others; about 1.4% of the full set was active somewhere.

SMILES | AID504770 | Mtb MenB inh | MbtI inh | PV pol inh
COC(=O)c1ccccc1N1C(=O)C=CC1=O | -2.45 | x | x | x
CC(C)Oc1ccc(CNC(=O)c2cnc3sc(N4CCCC4)nn3c2=O)cc1 | x | x | x | 15.0
COc1ccccc1-c1cc(C(=O)Nc2sc3c(c2C#N)CCCC3)no1 | x | x | x | 82
Cc1onc(-c2ccc(Cl)cc2)c1-c1ccnc(SCc2ccccc2)n1 | n | n | n | n
CC1CC(C)(C)Nc2ccc(OC(=O)c3ccccc3)cc21 (stereo not given) | n | x | n | n
CS(=O)(=O)N(CC(=O)Nc1ccccc1)C1CCCCC1 | n | n | n | n
O=C(NCCc1ccccc1)C1CCN(Cc2cc3ccccc3n2Cc2cccc(Cl)c2)CC1 | x | x | x | n
CC(C)(C)NCC(O)c1ccccc1Cl (stereo not given) | n | 54.7 | n | n
CCSc1nc2c(c(=O)[nH]c(=O)n2C)n1CC | n | n | 98 | n
NNC(=O)CSc1c(-c2cccs2)[nH]c2ccccc12 | n | 38 | n | n
COCc1[nH]c(=S)[nH]c(=O)c1Cc1c(F)cccc1Cl | n | n | n | n
Cn1c(N/C(=C\C(=O)c2cccs2)C(F)(F)F)nc2ccccc21 | -2.7 | x | n | n
FC(F)(F)c1ccc(=S)[nH]c1 | n | n | 93.4 | n
COc1ccc(C=C2C(=O)NC(=S)NC2=O)cc1 | n | n | 96.9 | n
CCCc1c(C(=O)Nc2ccc3c(c2)OCCO3)cnn1-c1ccccc1 | n | n | n | n
Cc1ccn2c(NC(=O)C(C)(C)C)c(-c3ccc(F)cc3)nc2c1 | n | x | x | x
CS(=O)(=O)CCC(C(=O)Nc1ccccc1)N1Cc2ccccc2C1=O (stereo not given) | n | n | n | n
Cc1cc(C)nc(N(C#N)C(=S)N(C)C)n1 | n | n | 102 | n
N=C1C(c2nc3ccccc3s2)=C(O)CN1N1C(=O)c2ccccc2C1=O | n | n | n | 89
CSc1c(-c2ccc(Cl)cc2)[nH]c2ccccc12 | n | n | n | n
N#CC(=Nc1cccnc1)C1=C(O)c2ccccc2C1=O | n | n | n | n
Cc1nc2ccccc2c(=O)[nH]1 | n | n | n | n
CC(Sc1ncnc2sc3c(c12)CCCC3)C(=O)O (stereo not given) | -3.4 | n | x | n
COc1cc(C2=Nc3c(c(C)nn3-c3ccccc3)P(=O)(N3CCOCC3)O2)cc(OC)c1OC (stereo not given) | n | n | n | n
C=CCNC(=O)c1cc(-c2ccc(OC)cc2)on1 | n | n | n | n
SMILES | AID504770 | Mtb MenB inh | MbtI inh | PV pol inh
COc1cccc(NC(=O)CCSc2nc(-c3ccco3)cc(C(F)(F)F)n2)c1 | x | x | x | 90.0
O=C(O)C1Cc2ccccc2N1C(=O)c1ccccc1 (stereo not given) | n | n | n | n
Cc1nn(C(C)CN)c(C)c1C (stereo not given) | n | 34 | n | n
CC(CO)(CO)NC(=S)Nc1ccc(F)c(Cl)c1 | n | n | 55.4 | n
COCCNC(=S)N1CCC(C(=O)c2ccc(F)cc2)CC1 | n | 37 | n | n
CCc1cc(C(=O)O)n(C)n1 | n | 29 | n | n
CCOc1ccc(S(=O)(=O)c2cn(Cc3ccc(C)cc3)c3ccc(OC)cc3c2=O)cc1 | x | x | x | 90
O=C(Nc1ccc(N2C(=O)C=CC2=O)cc1Cl)c1ccco1 | n | n | 96.2 | n
O=C1CCCN1C(=O)CSc1nnc(-c2ccccc2)c(-c2ccccc2)n1 | n | n | n | n
CCN=c1scc(-c2ccco2)n1/N=C/c1ccsc1 | n | n | n | n
O=C(c1cc2ccccc2cc1O)N1CCOCC1 | n | n | n | n
c1ccc2c(c1)Nc1ccccc1S2 | n | n | n | n
O=C1C(Nc2ccccc2)=CC(=O)c2ncccc21 | x | n | n | 82
O=C(O)C1C2C=CC(C2)C1C(=O)Nc1cccc(Br)c1 (stereo not given) | n | 26 | n | n
CN1C(N)=NC(=O)/C1=C/c1cccnc1 | n | n | n | n
Cc1cc(-n2c(C)cc(C(=O)COC(=O)/C=C/c3ccccc3)c2C)no1 | n | n | n | n
O=C1C2C3c4ccccc4C(c4ccccc43)C2C(=O)N1Cc1ccco1 (stereo not given) | n | 23 | n | n
CCS(=O)(=O)n1nc(-c2ccco2)nc1SC | n | n | 82.3 | n
CCCCc1ccc(N2C(=O)C=CC2=O)cc1 | n | x | 98 | n
N#Cc1ccccc1OCC(=O)Oc1ccc2c(c1)OCO2 | n | n | n | n
O=C(OCn1nnc2ccccc2c1=O)C1CCCCC1 | n | n | n | n
COc1ccccc1-n1c(C)nc(=O)c(-c2ccccc2)c1C | n | n | n | n
COc1ccc2c(C)nc(N=C(NC(C)=O)NC(C)=O)nc2c1 | n | n | n | n
O/N=c1/sc2ccccc2n1CCS | n | n | 69 | n
Cc1cc(N)c(N)cc1C | n | n | n | n
SMILES | AID504770 | Mtb MenB inh | MbtI inh | PV pol inh
CCCN(CCC)C1=CC(=O)C(C)=C(C)C1=O | n | n | n | 86
CN(c1nc(N)c(C#N)c(CC#N)c1C#N)C1CCS(=O)(=O)C1 (stereo not given) | n | n | n | n
COc1ccccc1NS(=O)(=O)c1cccc(C(=O)Nn2cnnc2)c1 | n | n | n | 72
CCN(CC)S(=O)(=O)c1cc(Br)cnc1N | n | n | n | n
CCNc1ncnc2c1nnn2C | x | x | x | n
COC(=O)c1cc(NC(=S)NN2CCOCC2)cc(C(=O)OC)c1 | n | 45 | n | n
COCCCNC(=O)c1cc2c(-c3cccc(OC)c3)nn(C)c2s1 | x | x | x | n
CN(N)P(=S)(c1ccccc1)N(C)N | n | n | 93 | 76
O=S(=O)(NCc1csc(-c2cccs2)n1)c1ccccc1 | n | x | x | x
CCCn1c(=S)[nH]c2ccccc21 | n | n | 86! | n
CCC(c1nnnn1Cc1ccccc1)N(Cc1cccs1)Cc1cc2ccc(C)cc2[nH]c1=O (stereo not given) | n | n | n | n
CCOc1ccc(NC(=O)c2cn(CC(C)C)c(=O)c3c2c2ccccc2n3C)cc1 | -2.9 | n | n | n
O=C(CCCn1sc2ccccc2c1=O)NCCC1=CCCCC1 | n | n | 94 | n
O=C(NCc1ccc2c(c1)OCO2)c1cccs1 | n | x | x | x
S=c1[nH]nc(Cc2ccccc2)n1Cc1ccccc1 | n | n | 61.6! | n
O=C(CCCn1nc(-c2ccccc2)c2ccccc21)NCC1CCCO1 (stereo not given) | n | x | x | x
C=CCOn1c(=O)c(-c2ccc(OC)c(OC)c2)[n+]([O-])c2ccccc21 | n | n | 78 | n
COC(=O)c1nn(-c2ccc(OC)cc2)c(=O)c2c(N)sc(C)c12 | n | n | 77 | 83
CC12CC(C)(C)C(C#N)(C(N)=C1C#N)C(=C(C#N)C#N)N2 (stereo not given) | n | n | n | 83
CC(C)c1ccc(Cn2cnc3ccccc32)cc1 | n | n | n | n
COc1cc(/C=N/NC(N)=O)cc(Br)c1OC | n | n | n | n
CC(C)CCNC(=O)C1CCN(Cc2cccc(OCc3ccccc3)c2)CC1 | n | n | x | 74
O=C(O)Cc1n[nH]c(=O)c2ccccc12 | n | 36.6 | n | n
CC(=O)Nc1ccc(-c2cnc[nH]2)cc1 | n | n | n | n

Screens as filed in PubChem BioAssay.
